According to PubChem BioAssay AID1117319 (Southern Research Institute, 2015):
Several values for one entry are separate records, joined by “and”; a condition that tells them apart may be missing. Identical values can stand only once. The whole screen tested about 260,000 compounds, of which about 1,500 (0.58%) were called active. Another 5% or so got no clear call; they are omitted.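 The calls were made as follows: active = inhibition above a set limit at one or more doses, reproduced on every date tested; inconclusive = results disagree between test dates, or hit never tested in dose response; inactive = the rest.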 A selection follows. Measured potencies and affinities stand elsewhere.

target: Virion infectivity factor (Human immunodeficiency virus type 1 group M subtype B (isolate BH10)) + Virion infectivity factor (Human immunodeficiency virus type 1 group M subtype B (isolate BRU/LAI)) + Virion infectivity factor (Human immunodeficiency virus type 1 group M subtype B (isolate PCV12)) + Virion infectivity factor (Human immunodeficiency virus type 1 group M subtype B (isolate HXB2)) + DNA dC->dU-editing enzyme APOBEC-3G (Homo sapiens) (UniProt P69720+P69721+P69722+P69723+Q9HC16); assay: inhibitors of Vif binding to APOBEC3G peptide, primary screen, biochemical, TR-FRET, GST-Vif 1-94, biotin-A3G peptide, dose response retest (AID 1117319); conditions: hits give high values;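 also: Vif residues 1-94 fused to GST binding biotinylated APOBEC3G peptide 110-148; 0% = full assay without inhibitor and 100% = GST in place of GST-Vif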

SMILES	inhibition
CC(=O)c1ccc(S(=O)(=O)NCc2cccnc2)cc1	0.59% (inactive)
COc1cc(C(C)=O)ccc1OCC(=O)N1CCCC1c1ccc2c(c1)OCCCO2 (stereo not drawn)	-2.26% (inactive)
CCCCn1c(SCC(=O)NCCOC)nc2ccc(N3CCOCC3)cc2c1=O	32.1% (inactive) and 5.24% (inactive)
CCCCn1c(SCC(=O)NCc2ccccc2)nc2ccc(N3CCOCC3)cc2c1=O	18.7% (inactive)
CCCC(=O)Nc1cc(C)c(NC(=O)Cc2ccccc2)cn1	-1.31% (inactive)
CCN(CC)c1cc(Cl)c2nonc2c1N	0.28% (inactive)
Nc1c(N2CCCC2)cc(Cl)c2nonc12	22.8% (inactive)
CCOC(=O)N1CCN(C(=O)c2c(-c3ccccc3)noc2C)CC1	-4.55% (inactive)
COc1cccc(-c2cc(C(=O)NCc3ccco3)no2)c1	2.27% (inactive)
Cc1onc(-c2c(Cl)cccc2Cl)c1C(=O)NCc1ccco1	2.61% (inactive)
O=C(NCc1ccco1)c1cc(-c2ccccc2)on1	-2.43% (inactive)
Cc1onc(-c2c(F)cccc2Cl)c1C(=O)NCc1ccco1	0.03% (inactive)
O=C(NCCCn1ccnc1)C(=O)NCC1OCCN1S(=O)(=O)c1ccccc1 (stereo not drawn)	20.3% (inactive)
Cc1ccc(S(=O)(=O)N2CCCc3ccccc32)cc1	3.67% (inactive)
Cc1ccc(-c2sc(C(=O)NN)c(C)c2C#N)cc1	-0.1% (inactive)
CCc1noc(C)c1C(=O)NC1CCCc2c1cnn2-c1cc(C)cc(C)c1 (stereo not drawn)	-1.36% (inactive)
O=C1N[C@@H](c2ccccc2)COC(=O)[C@H](Cc2ccc(F)cc2)CC/C=C/C[C@H]1CC(=O)N(CCO)Cc1ccccc1	3.93% (inactive)
COc1cccc(-c2cccc(NC(=O)C3CCN(CCCn4cccn4)CC3)c2)c1	6% (inactive)
CCn1nc(C(=O)Nc2cc(Cl)ccc2-n2cncn2)c2ccccc2c1=O	-6.28% (inactive)
C=CCn1c(O)c(C(CC)=Nc2ccccc2NC(=O)CC)c(=O)[nH]c1=O	30.8% (inactive)
C=CCn1c(O)c(C(CC)=NCc2cccnc2)c(=O)[nH]c1=O	7.28% (inactive)
Cc1ccc(OCc2n[nH]c(=S)n2Cc2ccccc2)cc1	24.6% (inactive)
O=C(Cc1ccccc1)Nc1ccc(N2CCN(Cc3ccccc3F)CC2)cc1	6.73% (inactive)
COC(=O)C1CCN(C(=O)CCCOc2ccccc2)CC1	8.9% (inactive)
CC(=O)Nc1ccc(SCC(=O)Nc2ccccc2N2CCOCC2)cc1	-9.09% (inactive)

SMILES	inhibition
COC(=O)c1cc(C(=O)OC)cc(S(=O)(=O)Nc2ccc(Cl)c(N)c2)c1	-4.45% (inactive)
C=CCN=c1scc(-c2ccccc2)n1/N=C/c1ccccn1	11.2% (inactive)
CN=c1scc(C)n1/N=C/c1ccc2c(c1)OCO2	13.4% (inactive)
Oc1ccc(/C=N/n2c(-c3ccco3)csc2=Nc2cccnc2)c(O)c1	21% (inactive)
COc1ccc(O)c(/C=N/n2c(-c3ccco3)csc2=Nc2cccnc2)c1	6.77% (inactive)
CN1CCN(CC(O)COc2ccccc2)CC1 (stereo not drawn)	-7.2% (inactive)
CCCCNc1oc(-c2cccs2)nc1S(=O)(=O)c1ccccc1	-0.64% (inactive)
CC(C)(CNC(=O)c1cccs1)CNC(=O)c1cccs1	0.17% (inactive)
O=C(CSc1nccc(=O)[nH]1)NCc1ccc2c(c1)OCO2	3.96% (inactive)
CCOC(=O)N1CCN(CC(O)COCCC23CC4CC(CC(C4)C2)C3)CC1 (stereo not drawn)	13.8% (inactive)
O=c1c2c3c(sc2nc2n1CCCCC2)CCCCC3	0.94% (inactive)
O=C1CCCc2c1sc1nc3n(c(=O)c21)CCCCC3	2.33% (inactive)
Nc1ncnc2c1CN(Cc1ccccc1)CC2	-5.85% (inactive)
CC1(C)CC(=O)C2=C(C1)OC(N)=C(C#N)C2c1ccccc1 (stereo not drawn)	3.85% (inactive)
N#CC1(Nc2ccc([N+](=O)[O-])cc2)CCCC1	10.3% (inactive)
CCOC(=O)C1=C(COC(=O)/C=C/c2ccc(Cl)cc2)NC(=O)NC1C (stereo not drawn)	2.25% (inactive)
CCOC(=O)C1=C(COC(=O)/C=C/c2ccc(C)o2)NC(=O)NC1C (stereo not drawn)	-5.28% (inactive)
O=C(O)/C=C/c1ccccc1Oc1ccccc1	-6.82% (inactive)
Cc1ccc(N=C2NC(=O)/C(=C/c3cccn3C)S2)cc1C	-3.5% (inactive)
COc1ccc(CCNc2cc(C)nc3c(-c4ccccc4OC)cnn23)cc1OC	3.45% (inactive)
CC(C)(CO)CN1CCC(n2nccc2NC(=O)C2CCCC2)CC1	-9.4% (inactive)
CCNC(=O)N1c2ccc(OC)cc2C(C)=CC1(C)C	18.1% (inactive)
COc1ccc2c(c1)C(C)=CC(C)(C)N2C(=O)Nc1ccccc1	1.41% (inactive)
COc1cccc(C(C#N)N2CCOCC2)c1 (stereo not drawn)	-0.56% (inactive)
C/C(=N\NC(=O)CCc1ccc(S(=O)(=O)N2CCOCC2)cc1)c1ccc(OC(F)F)cc1	18.9% (inactive)

SMILES	inhibition
CC(NC(=O)c1ccc(Cn2cc([N+](=O)[O-])cn2)cc1)c1ccccc1 (stereo not drawn)	-7.96% (inactive)
O=C1C(Cl)=C(N2CCOCC2)C(=O)N1c1ccc(Br)cc1	12.4% (inactive)
O=C1C(Cl)=C(N2CCCCCC2)C(=O)N1c1ccccc1	4.82% (inactive)
CCOc1ccccc1C(=O)NC(C(=O)OCC(=O)NNC(=O)c1cccs1)C(C)C (stereo not drawn)	-2.67% (inactive)
Cc1cc(NN)nc2ccc(Cl)cc12	21% (inactive)
O=C(Cc1csc(Nc2nc(=S)[nH]c3ccccc23)n1)NCc1ccc(Cl)cc1	3.88% (inactive)
Cc1cc(SCc2ccc(C(F)(F)F)cc2)nc(=O)[nH]1	4.23% (inactive)
Cc1cccc(-c2cc3nc4c(c(NCc5ccco5)n3n2)CCCC4)c1	3.78% (inactive)
Clc1cccc(-c2cc3nc4c(c(NCc5ccco5)n3n2)CCCC4)c1	-4.82% (inactive)
Brc1ccc(CSc2nnc(-c3ccco3)o2)cc1	-2.39% (inactive)
c1coc(-c2nnc(SCc3cn4ccccc4n3)o2)c1	2.16% (inactive)
COc1ccc(-c2c(C)n([O-])c(C)c(-c3ccccc3)[n+]2=O)cc1OC	-6.67% (inactive)
Cc1cccc(OCc2nnc(SCC(=O)Nc3ccc(C)c(Cl)c3)o2)c1	-12% (inactive)
Cc1cc(C)cc(NC(=O)CN(C)CC(=O)N(CC(C)C)c2c(N)n(CC(C)C)c(=O)[nH]c2=O)c1	1.78% (inactive)
COc1cc(-c2ccc(NC(C)=O)c(OC)c2)ccc1NC(C)=O	1.06% (inactive)
O=C(O)c1ccccc1Nc1ccccc1C(=O)O	5.44% (inactive)
CCOc1cc(-n2nc(C)c(C#N)c2N)nc(SC)n1	-1.98% (inactive)
COc1cccc(/C=C2\CCCCC2=O)c1	8.63% (inactive)
CC(NC(=O)C12CC3CC(C1)CC(n1cncn1)(C3)C2)C12CC3CC(CC(C3)C1)C2 (stereo not drawn)	-7.08% (inactive)
O=C(COC(=O)CCC(=O)N1CCOCC1)Nc1ccc(Br)cc1Br	3.75% (inactive)
O=C(C1CCCN1S(=O)(=O)c1ccc(Cl)cc1)N1CCCCC1 (stereo not drawn)	-2.58% (inactive)
CN1CCN(c2ccc(C(=O)c3ccc(F)cc3)cc2)CC1	-7.54% (inactive)
O=C(O)c1ccc(N2CCCCC2)cc1	8.04% (inactive)
O=Cc1ccc(N2CCCCC2)cc1	-6% (inactive)
Nc1ccc(N2CCN(c3ccc(Cl)c(Cl)c3)CC2)cc1	22.2% (inactive)

SMILES	inhibition
CCn1c(SCC(=O)NC2CC2)nnc1-c1ccccc1	-1.91% (inactive)
COc1ccc(CNC(=O)c2ccccc2NS(C)(=O)=O)cc1	1.78% (inactive)
C=C(C)CNC(=S)NNC(=O)c1ccncc1	-3.17% (inactive)
Cc1cc(C)c(S(=O)(=O)NCCc2ccncc2)c(C)c1	-0.3% (inactive)
CC(NC(N)=O)C(=O)Nc1ccc(Cl)c(S(=O)(=O)Nc2ccc(Br)cc2)c1 (stereo not drawn)	10.3% (inactive)
CCOc1ccc(S(=O)(=O)n2ccc(C)n2)cc1	-9.61% (inactive)
CCOc1ccc(NC(=O)NC2CCOC(C)(C)C2)cc1 (stereo not drawn)	22% (inactive)
CCOc1ccc(NCCC#N)cc1	-2.11% (inactive)
Cc1ccc(C)c(NC(=O)CSc2nc3c(c(=O)n2C)SC(C)C3)c1 (stereo not drawn)	8.15% (inactive)
Cc1cc(C)c(NC(=O)CSc2nc3c(c(=O)n2C)SC(C)C3)c(C)c1 (stereo not drawn)	3.57% (inactive)
CCC(C)N(NC(C)=O)c1nc(Cl)nc(NC(C)(C)C)n1 (stereo not drawn)	7.21% (inactive)
COc1ccc(/C=N/NC(=O)CN(C2=NS(=O)(=O)c3ccccc32)c2ccccc2)cc1	22.5% (inactive)
CCOC(=O)C1(Cc2cccc(OC)c2)CCN(Cc2ccc(C)s2)CC1	11.4% (inactive)
Cc1cc(C(C)(C)C)c(O)c(C(C)(C)C)c1	17.9% (inactive)
Cc1ccc(O)c(Cc2cc(C)cc(Cc3cc(C)ccc3O)c2O)c1	-3.64% (inactive)
COc1ccc(OC)c(-c2[nH]nc3c2C(c2ccco2)C(C#N)=C(N)O3)c1 (stereo not drawn)	17.4% (inactive)
CC(=O)Nc1ccc(S(=O)(=O)Nc2nc3ccc([N+](=O)[O-])cc3s2)cc1	0.77% (inactive)
COc1ccc(-c2cc(C(=O)NCC3CCCO3)c3ccccc3n2)cc1 (stereo not drawn)	-7.4% (inactive)
O=C(Nc1cccc(S(=O)(=O)NC2=NCCC2)c1)c1cc(-c2ccco2)nc2ccccc12	-0.28% (inactive)
O=C(NCC1CCCO1)c1cc(-c2ccncc2)nc2ccccc12 (stereo not drawn)	-2.45% (inactive)
O=C(Nc1cccc(S(=O)(=O)NC2=NCCC2)c1)c1cc(-c2ccccn2)nc2ccccc12	-2.06% (inactive)
O=C(NC1CC1)c1cc(-c2ccccn2)nc2ccccc12	-3.96% (inactive)
O=C(NNC(=O)c1cc(-c2ccco2)nc2ccccc12)c1ccccc1	14% (inactive)
